Source: PubChem
The entries come from a sample that favours hits as a whole.
KDM5B inhibitor: inhibitors of human KDM5B histone demethylase; Q9UGL1; 2.6% of 220,000 active; Potency, µM (titrated, usually from 57.7 µM), most hits filed as inhibitors; KDM5B demethylase, FDH-coupled NADH fluorescence (FDH is formaldehyde dehydrogenase); active means well fitted inhibition curve with a large enough effect; further: 0% is about no effect; nearly all actives have a fitted effect of over 70% in size
Target sequence (Q9UGL1 whole entry, looked up): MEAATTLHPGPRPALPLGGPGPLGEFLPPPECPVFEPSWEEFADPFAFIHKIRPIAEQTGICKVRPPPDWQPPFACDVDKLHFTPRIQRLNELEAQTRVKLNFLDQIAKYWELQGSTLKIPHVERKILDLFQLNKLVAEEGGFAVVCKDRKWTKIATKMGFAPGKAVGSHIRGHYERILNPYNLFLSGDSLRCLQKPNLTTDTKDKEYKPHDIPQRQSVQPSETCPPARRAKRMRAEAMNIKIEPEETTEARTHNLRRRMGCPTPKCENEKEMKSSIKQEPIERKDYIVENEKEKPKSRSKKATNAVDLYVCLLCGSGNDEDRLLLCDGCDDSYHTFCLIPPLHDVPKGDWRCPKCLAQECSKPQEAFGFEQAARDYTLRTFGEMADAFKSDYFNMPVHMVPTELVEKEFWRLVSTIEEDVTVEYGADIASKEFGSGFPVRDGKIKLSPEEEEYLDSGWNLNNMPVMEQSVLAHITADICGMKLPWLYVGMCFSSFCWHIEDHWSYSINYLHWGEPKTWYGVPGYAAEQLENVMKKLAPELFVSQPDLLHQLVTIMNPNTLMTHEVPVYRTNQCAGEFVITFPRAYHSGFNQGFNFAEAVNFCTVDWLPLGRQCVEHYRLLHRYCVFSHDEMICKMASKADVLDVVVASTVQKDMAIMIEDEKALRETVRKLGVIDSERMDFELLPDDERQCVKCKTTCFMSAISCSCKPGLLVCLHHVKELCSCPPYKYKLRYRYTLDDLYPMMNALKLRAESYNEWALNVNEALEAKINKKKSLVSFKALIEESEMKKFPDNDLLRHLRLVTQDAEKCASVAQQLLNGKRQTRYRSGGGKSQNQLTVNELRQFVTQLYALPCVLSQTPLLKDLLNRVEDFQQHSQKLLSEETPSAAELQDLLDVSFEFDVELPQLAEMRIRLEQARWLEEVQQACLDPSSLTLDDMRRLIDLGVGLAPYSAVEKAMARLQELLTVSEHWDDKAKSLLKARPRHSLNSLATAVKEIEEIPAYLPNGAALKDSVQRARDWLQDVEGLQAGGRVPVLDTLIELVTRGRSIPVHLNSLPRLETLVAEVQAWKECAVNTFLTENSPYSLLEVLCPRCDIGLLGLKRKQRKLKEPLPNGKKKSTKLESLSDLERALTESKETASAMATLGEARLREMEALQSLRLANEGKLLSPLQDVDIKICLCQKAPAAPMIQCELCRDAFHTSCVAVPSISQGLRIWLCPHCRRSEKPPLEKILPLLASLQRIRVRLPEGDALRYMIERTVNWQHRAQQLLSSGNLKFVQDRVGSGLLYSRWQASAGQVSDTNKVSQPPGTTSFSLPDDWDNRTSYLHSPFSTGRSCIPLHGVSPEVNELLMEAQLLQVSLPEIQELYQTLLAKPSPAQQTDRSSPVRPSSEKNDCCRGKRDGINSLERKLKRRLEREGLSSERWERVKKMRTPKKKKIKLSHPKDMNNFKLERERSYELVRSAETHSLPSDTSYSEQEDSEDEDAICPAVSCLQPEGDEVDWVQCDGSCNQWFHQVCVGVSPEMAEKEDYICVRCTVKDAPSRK
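qHTS format, multiple compound concentrations. Buffer 50 mM HEPES pH 7.5/0.01% Tween-20; 200 nM KDM5BΔAP final; 10 min compound preincubation; substrate-mix levels 12.5 µM peptide, 25 µM α-KG, 0.25 mM NAD⁺; 30 min RT; ΔRFU.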
An asterisk follows results filed as active; i = inactive. Potency means the concentration at half of the fitted maximal effect.

SMILES	KDM5B inhibitor
CC(C)(O)C1CCCN(C(=O)c2cc(COc3cccc(F)c3)[nH]n2)C1 (stereo not given)	i
O=C(CCn1nnc2ccccc21)OCC(=O)c1ccc2c(c1)OCCO2	i
CCCN1CCCCC12Cc1ccccc1CN(C(=O)CCC(=O)O)C2 (stereo not given)	i
CC(C)Cc1nc2ccc(NC(=O)C[C@H]3NC(=O)c4ccccc4NC3=O)cc2[nH]1	i
O=C(c1ccc(Cl)cc1)N1CCC(N2CCCCCC2=O)CC1	i
CC(C)c1nccn1CCCNC(=O)c1ccc(-c2ccccc2F)nc1	i
O=C(CCc1conc1-c1cccc(F)c1)NCc1ccc(F)cc1	i
COc1ccc(C(=O)n2nc(-c3ccc(C)cc3)nc2N)cc1	i
O=C(Nc1cnc(-c2ccc(Cl)cc2)nc1)c1ccc(F)c(F)c1	i
O=C(CN1CCN(C(=O)CCc2ncc(-c3ccccc3F)o2)CC1)Nc1cccc(F)c1	i
COc1cccc(C(=O)N2CCC3(CC2)NC(=O)N(c2cccc(F)c2)N3)c1OC	i
Cc1[nH]c2ccc(Cl)cc2c1CCNC(=S)NC(C)(C)C	i
O=C(Nc1cccc(F)c1)c1ccc2oc(=O)n(Cc3ccccc3)c2c1	i
COc1ccc2[nH]c3c(c2c1)CCNC31CCN(C(=O)c2ccncc2)CC1	i
CC(C)c1nc(Cn2ncc(N3CCOC(CCN)C3)cc2=O)no1 (stereo not given)	i
COc1ccccc1-c1cnc(Nc2cccnc2)c2c1CCO2	i
O=C(c1ccc(C(F)(F)F)cc1)N1CCOC[C@H](Oc2cccnc2)C1	i
CCC(C)Nc1ncnc2c1CN(C1CCNCC1)C(=O)CN2C (stereo not given)	35µM*
Fc1cccc(CNc2ccc3nnc(-c4ccccn4)n3n2)c1	i
Cc1ccc2c(=O)cc(C(=O)N(Cc3ccc(C(C)C)cc3)C3CCS(=O)(=O)C3)oc2c1C (stereo not given)	i
O=C(O)Cn1ccc2cc(OCCc3cccc(-c4cccc(F)c4)c3)cnc21	40µM*
COc1cccc(C)c1NC(=O)c1cccc(CN2CCCC(C)C2)c1 (stereo not given)	i
CCOCC(=O)Nc1ccc2ncnc(N3CCCCC3)c2c1	i
Cc1n[nH]c(C)c1S(=O)(=O)N(CC(=O)NCc1ccc(F)cc1)c1ccc(C(C)C)cc1	i
COc1cccc(C(=O)N2CCCC(Cc3nc(C4CCOCC4)no3)C2)c1 (stereo not given)	i
SMILES	KDM5B inhibitor
COc1ccc(Nc2ccc3c(n2)CN(Cc2ccccc2)C(=O)CO3)cn1	i
CCC(C(=O)N1CCN(Cc2ccc(C)c(C)c2)C(=O)C1)n1cccn1 (stereo not given)	i
CN(C)c1cccc(Nc2nc3ccccc3nc2NS(=O)(=O)c2cccs2)c1	i
COc1ccc(CN2C[C@@H](F)[C@@H](OCc3nc4ccccc4o3)C2)cn1	i
COCc1ccc2c(c1)c(OC(C)(C)C(=O)NCCN1CCOCC1)nn2CCC(C)C	25µM*
Cc1ccc2c(n1)N(C)[C@H](CO)CCN(CC1CCCCC1)C2	35µM*
Cc1ccccc1-n1ccnc1SCC(=O)c1ccccc1F	i
Cc1nn2c(c1-c1ccccc1C(C)C)N(C(=O)c1cc3ccccc3n1C)CCC2	i
O=C(Oc1ccc(-c2ccccc2)cc1)C(c1ccccc1)c1ccccc1	i
CCc1ccc(CN2CCC(CNC(=O)c3ccc(C)nc3)C2)nc1 (stereo not given)	16µM*
COc1ccc(-n2nc(C(=O)NCC(=O)Nc3cc(OC)c(OC)c(OC)c3)c3ccccc3c2=O)cc1Cl	i
CCCN(Cc1ccncc1)C(=O)c1cnc(-c2ccccn2)[nH]c1=O	10µM*
O=C(NC1CC1)c1nc(-c2cccc(F)c2)c2cnccn12	i
c1ccc(-c2cc(-c3nnc(-c4ccccc4)c(-c4ccccc4)n3)[nH]n2)cc1	i
CCCN1C(=O)C(NC(=O)c2ccc(C(C)(C)C)cc2)(C(F)(F)F)C(C(=O)OC)=C1C (stereo not given)	i
c1cc(CN2CCc3c(sc4ncnc(N5CCCC5)c34)C2)ccn1	25µM*
CCOc1ccc(NC(=O)C2CC(=O)N(c3n[nH]c4cccc(F)c34)C2)cc1 (stereo not given)	22µM*
Cc1noc(C)c1CC(=O)N1CCCC(Cc2noc(-c3cccnc3)n2)C1 (stereo not given)	i
CCCN1CCCC2(CCN(c3cc(C)c4cccc(OC)c4n3)C2)C1=O (stereo not given)	28µM*
CC(=O)N1C[C@@H]2CCCN3CCC[C@@H]([C@H]23)[C@H]1CCCC(=O)NCCN(C)C	28µM*
COc1ccc(C(=O)N[C@@H]2C=C[C@@H](c3c(C)nn(-c4ccc(C(F)(F)F)cc4)c3C)C2)cc1	i
CCOC(=O)C1=C(C)NC(=O)CC1c1ccccc1F (stereo not given)	i
NCc1ccc(-c2ccc(F)cc2F)cc1	i
O=C(OCC(=O)c1cccs1)c1ccc(O)cc1	i
CCCN1CCN(C(=O)Cn2nc(C)c3sc(-c4ccccc4)nc3c2=O)CC1	32µM*
SMILES	KDM5B inhibitor
COc1ccccc1N1CCCc2ncc(C(=O)Nc3cccnc3)cc21	i
CCOC(=O)CCCOc1cccn2c(=O)c(-c3cc(C)n(-c4ccccc4)n3)c(C)nc12	25µM*
COc1ccc(S(=O)(=O)Oc2ccc3c(c2)O/C(=C\c2ccc(C)cc2)C3=O)cc1	i
CC(C)(C)OC(=O)N1CC(Nc2ccc(Cl)cc2)C1	i
Cn1c(CO[C@H]2CN(Cc3cnc4ccccc4c3)C[C@H]2F)nc2ccccc21	i
CC1CCc2nn(CC(=O)Nc3ccc(Cl)cc3)c(=O)cc2C1 (stereo not given)	i
N#Cc1cccc(-c2cn3c(n2)N(C(=O)c2ccccc2F)CCC3)c1	20µM*
CCNC(=O)c1c(C)oc2c1CN(Cc1ccc(Br)o1)CC2	i
O=C(CCc1ncc(-c2c(F)cccc2F)o1)Nc1ccccc1O	i
CC(C)NC(=O)N1Cc2ccccc2OC2(CCN(C(=O)c3ccc4[nH]ccc4c3)CC2)C1	i
COCCCNC(=O)N1CCCN(Cc2ccncc2)C(c2ccccc2)CC(=O)NCC1 (stereo not given)	i
COC1CCN(c2ccc(-c3nc(COc4ccccc4)no3)cn2)CC1	28µM*
Cc1ccc(OCC(=O)N2CCc3ccccc3C2)c(Br)c1	i
COc1ccc(CN2CCC(O)(CN3CCCCC3)C2)cc1Cl (stereo not given)	i
CN(C)c1cc(=O)c2ccnc(N3CCN(c4ccccn4)CC3)c2o1	i
c1ccc2c(c1)OCCOCCOc1ccccc1OCCO2	i
O=C(Nc1ccc(Cl)cc1)c1nc2c(o1)CCN(CC1CC1)CC2	i
CN(C)C(=O)c1ccc(-c2ccccc2N(C)C)nc1	i
CC1(C)CC(=O)c2cc(C#N)c(SCc3cc4c(cc3Cl)OCO4)nc2C1	i
Cc1nc2ccc(C(=O)N[C@@H]3COCC[C@@H]3OCc3cscn3)cc2o1	i
O=C(COC(=O)[C@@H]1CCCN1S(=O)(=O)c1ccc(Cl)cc1)Nc1ccc(F)cc1F	i
N#Cc1ccc(C(=O)Nc2ccc3ncnc(N4CCCCC4)c3c2)cc1	i
CC(=O)Nc1ccc(NC(=O)C(C)OC(=O)c2cccc3c(=O)c(C)c(-c4ccccc4)oc23)cc1 (stereo not given)	i
CN(C)C(=O)c1ccccc1Br	i
O=C(c1cccc(F)c1)N1CCCC(c2nc3ccccc3o2)C1 (stereo not given)	i
CCN(C(=O)Cn1c(=O)n(CCC(=O)Nc2ccc(F)cc2)c(=O)c2sccc21)c1ccccc1	i
